In ChEMBL document CHEMBL2218924, “A broad activity screen in support of a chemogenomic map for kinase signalling research and drug discovery” (Biochem J, 2013) one finds residual activity data, which are given here for eleven compounds.

Test [1] has as its target Mitogen-activated protein kinase 11 (Homo sapiens) (UniProt Q15759). Conditions: at 10 µM.
The target in test [2] is T1, Mitogen-activated protein kinase 13 (Homo sapiens) (UniProt O15264).
T1 sequence (whole entry): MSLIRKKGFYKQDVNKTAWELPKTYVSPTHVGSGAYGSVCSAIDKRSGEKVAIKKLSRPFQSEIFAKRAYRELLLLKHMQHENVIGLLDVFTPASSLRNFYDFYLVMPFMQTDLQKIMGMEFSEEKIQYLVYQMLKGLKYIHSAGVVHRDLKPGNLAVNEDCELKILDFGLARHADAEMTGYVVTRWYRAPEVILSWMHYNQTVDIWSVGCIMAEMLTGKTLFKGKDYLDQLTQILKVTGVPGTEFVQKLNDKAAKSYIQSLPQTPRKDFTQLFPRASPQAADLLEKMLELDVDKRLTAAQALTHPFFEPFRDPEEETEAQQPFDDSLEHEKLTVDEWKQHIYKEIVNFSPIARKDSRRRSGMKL
Conditions: at 1 µM.

Test [3] has as its target T1, Mitogen-activated protein kinase 13 (Homo sapiens). Conditions: at 10 µM.
The target in test [4] is T2, Serine/threonine-protein kinase Sgk1 (Homo sapiens) (UniProt O00141).
T2 sequence (whole entry): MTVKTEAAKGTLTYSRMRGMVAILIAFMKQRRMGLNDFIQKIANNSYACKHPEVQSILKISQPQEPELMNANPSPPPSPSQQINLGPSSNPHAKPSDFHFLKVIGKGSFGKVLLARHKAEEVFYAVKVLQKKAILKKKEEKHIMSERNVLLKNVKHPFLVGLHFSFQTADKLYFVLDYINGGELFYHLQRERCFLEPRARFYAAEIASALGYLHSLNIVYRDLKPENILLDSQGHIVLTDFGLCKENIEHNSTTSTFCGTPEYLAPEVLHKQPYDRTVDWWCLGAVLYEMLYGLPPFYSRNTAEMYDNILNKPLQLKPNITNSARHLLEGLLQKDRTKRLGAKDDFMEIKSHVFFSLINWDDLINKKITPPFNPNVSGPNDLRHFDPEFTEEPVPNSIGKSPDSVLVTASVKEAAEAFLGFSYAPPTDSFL
Conditions: at 1 µM.

For test [5], the target named is T2, Serine/threonine-protein kinase Sgk1 (Homo sapiens). Conditions: at 10 µM.
Test [6] deals with T3, Serine/threonine-protein kinase Sgk2 (Homo sapiens) (UniProt Q9HBY8).
T3 sequence (whole entry): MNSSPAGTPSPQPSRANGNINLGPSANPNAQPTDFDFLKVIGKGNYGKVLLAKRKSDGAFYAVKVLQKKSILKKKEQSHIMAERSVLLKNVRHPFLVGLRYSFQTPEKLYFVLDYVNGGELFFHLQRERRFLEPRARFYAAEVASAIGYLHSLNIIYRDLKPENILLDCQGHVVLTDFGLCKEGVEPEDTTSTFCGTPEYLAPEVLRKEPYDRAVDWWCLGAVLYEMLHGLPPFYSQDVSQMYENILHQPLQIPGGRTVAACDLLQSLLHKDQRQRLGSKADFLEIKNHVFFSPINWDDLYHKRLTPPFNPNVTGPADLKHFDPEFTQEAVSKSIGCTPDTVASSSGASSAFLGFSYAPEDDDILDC
The following applies: at 10 µM.

In test [7] the target is T4, Serine/threonine-protein kinase Sgk3 (Homo sapiens) (UniProt Q96BR1).
T4 sequence (whole entry): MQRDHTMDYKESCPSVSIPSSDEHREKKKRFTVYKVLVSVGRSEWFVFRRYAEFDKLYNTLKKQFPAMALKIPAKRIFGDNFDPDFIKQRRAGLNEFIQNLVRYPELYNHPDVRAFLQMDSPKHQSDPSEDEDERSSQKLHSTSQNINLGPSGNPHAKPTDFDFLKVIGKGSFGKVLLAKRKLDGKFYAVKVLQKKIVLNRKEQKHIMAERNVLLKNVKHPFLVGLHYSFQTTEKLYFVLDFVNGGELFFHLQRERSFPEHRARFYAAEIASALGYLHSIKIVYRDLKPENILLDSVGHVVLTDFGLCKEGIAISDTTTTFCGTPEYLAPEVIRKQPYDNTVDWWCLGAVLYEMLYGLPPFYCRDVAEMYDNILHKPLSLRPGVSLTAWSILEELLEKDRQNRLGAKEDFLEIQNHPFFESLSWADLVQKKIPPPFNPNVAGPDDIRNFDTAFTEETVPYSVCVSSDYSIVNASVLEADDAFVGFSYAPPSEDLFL
Conditions: at 10 µM.

The target of test [8] is Serine/threonine-protein kinase SIK1 (Homo sapiens) (UniProt P57059). The following applies: at 1 µM.
For test [9] the target is unchanged. Conditions: at 10 µM.
Test [10] deals with SRSF protein kinase 2 (Homo sapiens) (UniProt P78362). The following applies: at 10 µM.
Test [11] addresses Serine/threonine-protein kinase PLK2 (Homo sapiens) (UniProt Q9NYY3). Conditions: at 1 µM.
The target is the same in test [12]. Conditions: at 10 µM.
The target in test [13] is Tyrosine-protein kinase SYK (Homo sapiens) (UniProt P43405). The following applies: at 1 µM.
Test [14] concerns the target T3, Serine/threonine-protein kinase Sgk2 (Homo sapiens). Conditions: at 1 µM.
Test [15] has as its target SRSF protein kinase 1 (Homo sapiens) (UniProt Q96SB4). The following applies: at 1 µM.
For test [16] the target is unchanged. The following applies: at 10 µM.
Test [17] has as its target SRSF protein kinase 2 (Homo sapiens) (UniProt P78362). Conditions: at 1 µM.
For test [18], the target named is Serine/threonine-protein kinase 33 (Homo sapiens) (UniProt Q9BYT3). The following applies: at 10 µM.
Test [19] has the same target. The following applies: at 1 µM.

Chain of Serine/threonine-protein kinase PLK2 (Homo sapiens) (Q9NYY3 whole entry, looked up): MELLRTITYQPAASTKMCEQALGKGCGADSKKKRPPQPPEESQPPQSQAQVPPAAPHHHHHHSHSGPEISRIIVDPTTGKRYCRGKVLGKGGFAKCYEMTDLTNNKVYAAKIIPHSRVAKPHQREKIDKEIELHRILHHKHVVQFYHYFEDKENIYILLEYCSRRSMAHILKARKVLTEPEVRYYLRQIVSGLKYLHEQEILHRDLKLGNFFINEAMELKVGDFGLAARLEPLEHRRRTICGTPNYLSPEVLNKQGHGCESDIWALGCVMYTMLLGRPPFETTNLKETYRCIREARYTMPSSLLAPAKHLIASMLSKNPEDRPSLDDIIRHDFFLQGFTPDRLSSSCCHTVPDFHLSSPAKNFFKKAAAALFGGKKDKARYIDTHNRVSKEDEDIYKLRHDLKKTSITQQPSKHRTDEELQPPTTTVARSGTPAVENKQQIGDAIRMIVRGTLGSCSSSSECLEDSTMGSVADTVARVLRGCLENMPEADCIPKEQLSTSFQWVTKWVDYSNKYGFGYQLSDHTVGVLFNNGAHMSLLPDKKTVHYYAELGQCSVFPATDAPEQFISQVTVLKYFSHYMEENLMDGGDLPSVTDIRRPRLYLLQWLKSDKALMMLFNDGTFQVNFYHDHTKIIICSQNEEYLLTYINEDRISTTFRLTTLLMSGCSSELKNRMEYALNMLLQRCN
Chain of Serine/threonine-protein kinase 33 (Homo sapiens) (Q9BYT3 whole entry, looked up): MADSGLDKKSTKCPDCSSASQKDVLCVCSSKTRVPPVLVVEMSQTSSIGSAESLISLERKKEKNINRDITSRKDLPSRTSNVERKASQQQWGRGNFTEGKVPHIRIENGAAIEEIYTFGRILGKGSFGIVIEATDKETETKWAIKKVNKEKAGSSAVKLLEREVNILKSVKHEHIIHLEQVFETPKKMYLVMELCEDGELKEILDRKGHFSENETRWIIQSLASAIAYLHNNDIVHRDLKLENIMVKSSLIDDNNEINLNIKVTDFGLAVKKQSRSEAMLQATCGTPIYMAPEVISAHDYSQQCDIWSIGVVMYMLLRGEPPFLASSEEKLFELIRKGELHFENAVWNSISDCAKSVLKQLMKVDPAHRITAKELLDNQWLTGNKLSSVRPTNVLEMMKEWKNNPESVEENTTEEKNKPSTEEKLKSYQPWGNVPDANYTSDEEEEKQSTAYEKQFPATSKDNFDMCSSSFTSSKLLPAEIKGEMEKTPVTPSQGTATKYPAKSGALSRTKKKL
Chain of SRSF protein kinase 1 (Homo sapiens) (Q96SB4 whole entry): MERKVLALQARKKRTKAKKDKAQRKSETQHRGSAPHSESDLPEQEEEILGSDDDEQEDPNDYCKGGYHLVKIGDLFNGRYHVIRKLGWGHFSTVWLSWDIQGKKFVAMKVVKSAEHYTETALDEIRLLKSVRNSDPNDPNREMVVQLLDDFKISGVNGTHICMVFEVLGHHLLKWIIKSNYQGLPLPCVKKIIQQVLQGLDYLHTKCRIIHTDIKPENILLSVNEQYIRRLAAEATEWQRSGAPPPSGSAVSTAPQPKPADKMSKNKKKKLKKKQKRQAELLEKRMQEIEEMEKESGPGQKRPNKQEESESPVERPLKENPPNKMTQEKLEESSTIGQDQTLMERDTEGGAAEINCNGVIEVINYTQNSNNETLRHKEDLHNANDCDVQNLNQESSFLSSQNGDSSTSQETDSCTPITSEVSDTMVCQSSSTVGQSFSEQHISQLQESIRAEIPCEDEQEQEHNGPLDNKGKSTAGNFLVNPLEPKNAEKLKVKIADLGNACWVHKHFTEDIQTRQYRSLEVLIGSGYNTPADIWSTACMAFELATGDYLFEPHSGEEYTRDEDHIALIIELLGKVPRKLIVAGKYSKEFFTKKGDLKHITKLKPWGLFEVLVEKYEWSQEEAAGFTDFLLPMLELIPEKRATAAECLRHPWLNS
Chain of SRSF protein kinase 2 (Homo sapiens) (P78362 whole entry, looked up): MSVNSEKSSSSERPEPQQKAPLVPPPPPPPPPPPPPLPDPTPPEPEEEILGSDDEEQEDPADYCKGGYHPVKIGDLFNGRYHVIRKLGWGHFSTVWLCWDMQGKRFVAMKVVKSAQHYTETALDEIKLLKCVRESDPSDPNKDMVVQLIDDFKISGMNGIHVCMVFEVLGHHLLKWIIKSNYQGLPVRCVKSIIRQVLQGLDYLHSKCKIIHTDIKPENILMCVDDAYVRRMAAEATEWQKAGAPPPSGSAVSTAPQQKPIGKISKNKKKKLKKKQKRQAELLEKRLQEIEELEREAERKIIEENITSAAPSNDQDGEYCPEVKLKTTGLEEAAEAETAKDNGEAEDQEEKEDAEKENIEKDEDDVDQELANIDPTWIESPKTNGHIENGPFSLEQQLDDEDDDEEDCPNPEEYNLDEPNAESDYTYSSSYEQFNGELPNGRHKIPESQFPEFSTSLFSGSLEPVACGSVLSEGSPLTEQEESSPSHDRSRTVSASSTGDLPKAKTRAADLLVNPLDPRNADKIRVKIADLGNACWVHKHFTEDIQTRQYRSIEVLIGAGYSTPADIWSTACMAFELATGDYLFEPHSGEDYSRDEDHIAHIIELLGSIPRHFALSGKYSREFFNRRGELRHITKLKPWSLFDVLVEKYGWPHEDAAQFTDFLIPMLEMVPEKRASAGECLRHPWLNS
Chain of Serine/threonine-protein kinase SIK1 (Homo sapiens) (P57059 whole entry): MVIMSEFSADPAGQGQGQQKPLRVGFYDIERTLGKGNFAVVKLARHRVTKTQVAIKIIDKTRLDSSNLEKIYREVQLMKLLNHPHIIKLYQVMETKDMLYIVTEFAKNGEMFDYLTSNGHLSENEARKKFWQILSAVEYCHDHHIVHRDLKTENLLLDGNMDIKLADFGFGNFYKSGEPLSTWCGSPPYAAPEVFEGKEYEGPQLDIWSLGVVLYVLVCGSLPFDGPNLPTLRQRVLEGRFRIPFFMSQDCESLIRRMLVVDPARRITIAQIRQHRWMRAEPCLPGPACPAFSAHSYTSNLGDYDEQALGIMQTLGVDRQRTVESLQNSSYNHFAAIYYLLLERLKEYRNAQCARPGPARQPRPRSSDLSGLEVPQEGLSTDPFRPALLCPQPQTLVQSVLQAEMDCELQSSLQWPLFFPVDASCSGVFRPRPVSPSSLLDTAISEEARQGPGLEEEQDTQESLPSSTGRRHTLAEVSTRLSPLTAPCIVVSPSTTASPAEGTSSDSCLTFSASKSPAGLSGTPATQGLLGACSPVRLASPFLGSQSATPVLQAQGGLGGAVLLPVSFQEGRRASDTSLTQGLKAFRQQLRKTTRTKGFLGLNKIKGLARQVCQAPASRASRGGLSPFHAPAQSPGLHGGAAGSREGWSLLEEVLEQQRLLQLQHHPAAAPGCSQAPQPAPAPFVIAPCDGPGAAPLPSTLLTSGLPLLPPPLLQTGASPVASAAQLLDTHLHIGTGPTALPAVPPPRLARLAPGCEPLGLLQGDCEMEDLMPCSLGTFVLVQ
Chain of Mitogen-activated protein kinase 11 (Homo sapiens) (Q15759 whole entry): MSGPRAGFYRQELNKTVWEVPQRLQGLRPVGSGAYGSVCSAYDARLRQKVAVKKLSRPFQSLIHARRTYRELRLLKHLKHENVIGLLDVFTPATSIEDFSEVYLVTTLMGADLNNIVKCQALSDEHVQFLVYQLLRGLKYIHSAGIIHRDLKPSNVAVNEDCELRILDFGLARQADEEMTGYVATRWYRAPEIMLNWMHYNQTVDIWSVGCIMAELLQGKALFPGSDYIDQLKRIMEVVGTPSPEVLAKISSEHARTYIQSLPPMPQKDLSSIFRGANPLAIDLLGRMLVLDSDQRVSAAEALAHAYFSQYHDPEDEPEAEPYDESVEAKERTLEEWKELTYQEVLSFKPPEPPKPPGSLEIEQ

On to `O=C1C(Cl)=C(N2C(=O)CCC2=O)C(=O)c2ccccc21`, for which the residual activity was 92% in [1]; 95% in test [2]; 92% in [3]; 90% in test [4]; 100% in test [5]; 97% in test [6]. The residual activity was determined as 82% in [7]; 122% in [8]; 98% in [9]; 88% in test [10]; 100% in [11]; 90% in [12]. The residual activity in test [13] worked out at 100%.
Take `CC(C)N(CCC(=O)c1ccc2ccccc2c1)Cc1ccccc1`: the residual activity in test [4] is 78%; in test [5] it was 100%; in [7], 85%; in test [8] it was 79%; in test [10] it was 85%; in test [13], 127%.
As for `O=C1NC(=O)C(c2c[nH]c3ccccc23)=C1c1c[nH]c2ccccc12`, the residual activity in [3] was 99%; in test [4] it was 76%; in [5], 65%; in test [14], 78%; in test [6] it was 29%; in [8], 81%. The residual activity in test [9] was 7%; in test [15] it was 63%; in test [16], 6%; in test [17], 74%; in test [10] it was 22%; in test [18], 71%. The residual activity in test [13] came to 120%.
With `O=C(Nc1nc2ccccc2n1CCN1CCOCC1)c1cccc([N+](=O)[O-])c1`, the residual activity stood at 109% in test [2]; 87% in test [3]; 108% in test [14]; 75% in test [6]; 70% in test [8]; 73% in test [9]. Besides, the residual activity in [17] turned out to be 79%; in [10], 74%; in [19], 83%; in test [18] it was 88%; in [13] it was 123%.
Turning to `NCCNc1ncc(C(N)=O)c(Nc2cccc(C(F)(F)F)c2)n1`, the residual activity in test [1] was 104%; in test [2], 114%; in test [3], 101%; in test [4], 81%; in [5], 129%; in [14] it was 82%. Also, the residual activity in test [6] worked out at 78%; in [7], 66%; in [8], 63%; in [9], 20%; in test [13], 6%.
Regarding `NC(=O)c1cccc(-c2cc(Nc3ccc(OC(F)(F)F)cc3)ncn2)c1`, the residual activity came to 96% in test [3]; 159% in test [5]; 92% in [14]; 92% in [6]; 96% in test [8]; 7% in test [9]. Moreover, the residual activity in test [16] came out at 97%.
In the case of `Nc1n[nH]c2nc3ccccc3nc12`, the residual activity was determined as 98% in test [3]; 92% in [14]; 45% in test [6]; 118% in test [8]; 72% in [9]; 94% in test [17]. In addition, the residual activity stood at 82% in test [10]; 98% in test [19]; 83% in [18]; 99% in test [11]; 68% in test [12].
Consider `O=S(=O)(NCCNC/C=C/c1ccc(Br)cc1)c1cccc2cnccc12`, for which the residual activity in [6] stood at 30%; in test [8] it was 137%; in test [9] it was 57%.
For the compound `CCN1/C(=C/C(C)=O)Sc2ccc(OC)cc21`, the values for the residual activity in [7], in test [19] and in [18] were 65%, 82% and 58%, respectively.
On to `O=C(Nc1ccc(Cl)cc1)c1ccccc1NCc1ccncc1`, for which the residual activity in test [5] worked out at 128%; in [6], 72%.
`O=C(c1cc2cc(O)ccc2[nH]1)c1cc2cc(O)ccc2[nH]1`: the residual activity in test [4] is 68%; in test [5], 28%; in test [14] it was 62%; in test [6] it was 18%; in test [7] it was 52%; in test [8] it was 39%. In addition, the residual activity in test [9] came to 8%; in test [15], 81%; in [16], 79%; in test [10], 71%; in test [19], 83%; in test [18], 62%. Moreover, the residual activity in [12] stood at 78%; in test [13], 82%.
